14 compounds from PubChem BioAssay (NCI) can be followed below.

The assay can be described thus: NCI Yeast Anticancer Drug Screen. Data for the mec2-1 strain (AID 157). The conditions noted are these: S. cerevisiae mec2-1 strain, stronger effect = higher value. As to the method:
Growth inhibition of yeast strains with defined genetic alterations is measured as a screen for potential anti-cancer activity. Selected strains with alterations in DNA damage repair or cell cycle control were exposed to compounds and growth inhibition was measured relative to vehicle treated controls. The strain used in this assay is mec2-1

The mark [1] stands for this setting: at 5.0 µM (retest, dose inferred, filed as 0.5).
[2] abbreviates: at 50.0 µM (retest, dose inferred, filed as 5.0).

Compounds without any hit were thinned out: in the full panel of roughly 79,000, 15% have a hit. Unmarked numbers belong to inactive results. Calls of active or inactive are those of the source. No stated cut-off is given here; in the data, active means growth inhibition above about 70%; inactive means the rest.

Regarding `Cc1ccc(NN)cc1`, the growth inhibition under setting [1] is 0%, the growth inhibition under setting [2] is 69% and the growth inhibition (at 50.0 µM) is 40.7%.

Regarding `O=C(NCc1ccc(F)cc1)c1ccc(C(=O)NCc2ccc(F)cc2)cc1`, the growth inhibition was -19% under setting [1], 21% under setting [2] and -4.05% (at 50.0 µM).

On to `Clc1ccc(CN2CCN(Cc3ccc(Cl)cc3)C2c2ccc(Cl)cc2)cc1`, for which the growth inhibition under setting [1] is 4%, the growth inhibition under setting [2] was 58% and the growth inhibition (at 50.0 µM) is 34.5%.

Take `ONC(=Nc1ccccc1)c1ccccc1`: the growth inhibition reads like this: under setting [1], -42%; under setting [2], 47%; (at 50.0 µM) 98.3% (active).

In the case of `S=c1sc2ccccc2n1C=Nc1ccccc1`, the growth inhibition under setting [1] is -5%, the growth inhibition under setting [2] was 97% (active) and the growth inhibition (at 50.0 µM) is 98.8% (active).

Turning to `Cc1cccc2c1C1c3c(C)cccc3C(O)CC1CC2O` (configuration not stated), the growth inhibition under setting [1] was -6%, the growth inhibition under setting [2] is -4% and the growth inhibition (at 50.0 µM) is 23.1%.

For the compound `c1ccc(C2=NCCC(c3ccccc3)S2)cc1` (configuration not stated), the growth inhibition runs as follows: under setting [1], -4%; under setting [2], 3%; (at 50.0 µM) -4.1%.

Consider `CC(C)O[C@H]1N(C2CC(N=[N+]=[N-])C(CO)O2)C(=O)NC(=O)[C@]1(C)Br` (some centres not stated), for which the growth inhibition is -6% under setting [1], 57% under setting [2] and 91.2% (active) (at 50.0 µM).

In the case of `Cc1cc(N=Nc2ccccc2C)c(N)cc1N`, the growth inhibition runs as follows: under setting [1], -11%; under setting [2], 97% (active); (at 50.0 µM) 99.2% (active).

Turning to `CC1C/C(=C\c2ccc(O)c(O)c2)C(=O)/C(=C/c2ccc(O)c(O)c2)C1` (configuration not stated), the growth inhibition is 20% under setting [1], 67% under setting [2] and 32.3% (at 50.0 µM).

For `O=C(O)CCC12CCCCC1=NC1(CCCCC1)NC2=O` (configuration not stated), the growth inhibition was -2% under setting [1], -1% under setting [2] and 44.6% (at 50.0 µM).

For `C1=C(c2ccccc2)CCc2ccccc21`, the growth inhibition under setting [1] is 5%, the growth inhibition under setting [2] is -1% and the growth inhibition (at 50.0 µM) was -11.5%.

Consider `O=C1C(Cl)=C(N2CCN(c3ccccn3)CC2)C(=O)c2ncccc21`, for which the growth inhibition is 21% under setting [1], 98% (active) under setting [2] and 88.8% (active) (at 50.0 µM).

On to `CCCCOCN(CC(CC)CCCC)CC(CC)CCCC` (configuration not stated), for which the growth inhibition is 3% under setting [1], 14% under setting [2] and 12.8% (at 50.0 µM).
